From PubChem BioAssay (NCI)
About 79,000 compounds went through this panel and 15% of them were active in at least one assay; those are over-represented in the sample as a whole. Values without a mark were called inactive. Activity calls are given as the source filed them. Rule as the data show it: active = growth inhibition above about 70%; inactive = the rest.

What was measured:
[1] = NCI Yeast Anticancer Drug Screen. Data for the rad50 strain (AID 155);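 also: 0% = growth of vehicle-only cultures of the same strain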; conditions: S. cerevisiae rad50 strain growth inhibition, hits give high values
Method in brief: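 Growth of the mutant yeast was measured after compound exposure and referenced to vehicle-treated cultures.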

[2] = NCI Yeast Anticancer Drug Screen. Data for the mec2-1 strain (AID 157); conditions: S. cerevisiae mec2-1 strain, hits give high values
Method in brief: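 Growth inhibition is read against vehicle-treated controls after compound exposure of the mec2-1 yeast strain, which is defective in DNA damage repair or cell cycle control.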

[3] = NCI Yeast Anticancer Drug Screen. Data for the sgs1 mgt1 strain (AID 161);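 also: 0% = growth of cultures given vehicle only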; conditions: S. cerevisiae sgs1 mgt1 strain, hits give high values
Method in brief: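 Percent growth inhibition was derived by comparing compound-exposed mutant yeast with vehicle-exposed cultures. The strain carries alterations in DNA damage repair.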

[4] = NCI Yeast Anticancer Drug Screen. Data for the cln2 rad14 strain (AID 165);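 also: 0% = growth equal to vehicle treated cultures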; conditions: S. cerevisiae cln2 rad14 strain, hits give high values
Method in brief: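 Growth inhibition, relative to vehicle-treated controls, is the read-out. The test organism is a yeast strain with defined genetic alterations, cln2 rad14.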

[5] = NCI Yeast Anticancer Drug Screen. Data for the bub3 strain (AID 167); conditions: S. cerevisiae bub3 mutant strain, hits give high values
Method in brief: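 Whole-cell yeast assay. The mutant strain was incubated with compounds, and growth inhibition was determined by comparison with vehicle-treated cells.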

[6] = NCI Yeast Anticancer Drug Screen. Data for the mlh1 rad18 strain (AID 175); conditions: S. cerevisiae mlh1 rad18 strain growth inhibition, hits give high values
Method in brief: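 Cells of a genetically altered yeast strain, deficient in DNA damage repair, were treated with compound. Their growth was then compared with that of vehicle-treated cultures to give inhibition.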

[7] = at 5.0 µM (retest, dose inferred, filed as 0.5)
[8] = at 50.0 µM (retest, dose inferred, filed as 5.0)

| SMILES | growth inhibition [1, 7] | growth inhibition [1, 8] | growth inhibition ([1]; at 50.0 µM) | growth inhibition [2, 7] | growth inhibition [2, 8] | growth inhibition ([2]; at 50.0 µM) | growth inhibition [3, 7] | growth inhibition [3, 8] | growth inhibition ([3]; at 50.0 µM) | growth inhibition [4, 7] | growth inhibition [4, 8] | growth inhibition ([4]; at 50.0 µM) | growth inhibition [5, 7] | growth inhibition [5, 8] | growth inhibition ([5]; at 50.0 µM) | growth inhibition [6, 7] | growth inhibition [6, 8] | growth inhibition ([6]; at 50.0 µM) |
| --- | --- | --- | --- | --- | --- | --- | --- | --- | --- | --- | --- | --- | --- | --- | --- | --- | --- | --- |
| Cc1cccc2c(CC(=O)O)cccc12 | -5% | 78% (active) | 78.7% (active) | 7% | 82% (active) | 77.7% (active) | 1% | 81% (active) | 52.5% | 19% | 61% | 71.8% (active) | -1% | 95% (active) | 75% (active) | 4% | 88% (active) | 78.5% (active) |
| CCOc1ccc2c(c1)n([O-])c1ccccc1[n+]2=O | 88% (active) | 98% (active) | 56% | 12% | 99% (active) | 97.4% (active) | 55% | 99% (active) | 99.2% (active) | 31% | 98% (active) | 98.1% (active) | 17% | 98% (active) | 98.8% (active) | 81% (active) | 98% (active) | 99.1% (active) |
| C=C1CC2(CCOc3ccccc32)OC1=O (stereo not given) | 6% | 70% (active) | 80.5% (active) | 17% | 91% (active) | 89.1% (active) | 12% | 92% (active) | 95% (active) | 5% | 60% | 18.6% | 4% | 86% (active) | 88.3% (active) | 17% | 89% (active) | 91% (active) |
| CC(C)(Oc1ccc(-c2cccc3ccccc23)cc1)C(=O)O | 9% | 42% | 58.3% | 5% | 51% | 13.7% | 6% | 49% | 29.4% | -6% | 54% | 70.5% (active) | 13% | 54% | 67.8% | -6% | 49% | 28.8% |
| CC(C)/C(Cl)=N/OC(=O)Nc1ccc(OC(F)(F)F)cc1 | 2% | 98% (active) | 81% (active) | -30% | 98% (active) | 88.3% (active) | 39% | 98% (active) | 83.5% (active) | -7% | 97% (active) | 76.2% (active) | -27% | 98% (active) | 85.5% (active) | -7% | 97% (active) | 77.1% (active) |
